# Hits are enriched below; roughly 0.8% of the tested compounds scored in any of these assays.
# Smad3 FoxH1 inh: Smad3/FoxH1 peptide binding inhibitors, primary screen, biochemical, TR-FRET; Mothers against decapentaplegic homolog 3 (Homo sapiens), P84022; TR-FRET Smad3/Dy647-FoxH1 peptide binding, europium anti-His; inhibition, % at 25 µM; 0.29% of 88,000 active; AID 630, 2007;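 active = compounds that reduce the energy-transfer binding signal between the protein and its labelled peptide by more than half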;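 note: 0% = Smad3 plus labelled peptide maximal FRET and 100% = peptide-only background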
# HePTP inh: inhibitors of human HePTP phosphatase, primary screen, biochemical, absorbance, leukemia target | AID 521, 2006 | inhibition, % at 20 µM | 0.64% of 110,000 active | recombinant HePTP phosphatase activity, OD absorbance; in the data active = inhibition above about 50%;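 note: plate controls were vehicle for no effect and reference inhibitor for full effect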
# MT1-MMP txn act: MT1-MMP promoter reporter activation – cell-based, luciferase luminescence, primary screen | HT1080 MT1-MMP promoter luciferase reporter, overnight; active compounds read high | activation factor at 10 µM | 0.16% of 86,000 active;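 active = activation factor of at least 2 for MT1-MMP transcription at 10 µM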
# Ec RNAP inh: E. coli RNAP inhibitors, biochemical. DNA-directed RNA polymerase subunit beta (Escherichia coli (strain K12)), P0A8V2. E. coli RNA polymerase, fluorescence transcription assay. inhibition, %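 (tested at 10 µM)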. 0.2% of 62,000 active. AID 559, 2006; in the data active = inhibition above about 20%;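 note: 0% = enzyme without compound and 100% = no enzyme blank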
# Target sequence (P0A8V2 whole entry, looked up): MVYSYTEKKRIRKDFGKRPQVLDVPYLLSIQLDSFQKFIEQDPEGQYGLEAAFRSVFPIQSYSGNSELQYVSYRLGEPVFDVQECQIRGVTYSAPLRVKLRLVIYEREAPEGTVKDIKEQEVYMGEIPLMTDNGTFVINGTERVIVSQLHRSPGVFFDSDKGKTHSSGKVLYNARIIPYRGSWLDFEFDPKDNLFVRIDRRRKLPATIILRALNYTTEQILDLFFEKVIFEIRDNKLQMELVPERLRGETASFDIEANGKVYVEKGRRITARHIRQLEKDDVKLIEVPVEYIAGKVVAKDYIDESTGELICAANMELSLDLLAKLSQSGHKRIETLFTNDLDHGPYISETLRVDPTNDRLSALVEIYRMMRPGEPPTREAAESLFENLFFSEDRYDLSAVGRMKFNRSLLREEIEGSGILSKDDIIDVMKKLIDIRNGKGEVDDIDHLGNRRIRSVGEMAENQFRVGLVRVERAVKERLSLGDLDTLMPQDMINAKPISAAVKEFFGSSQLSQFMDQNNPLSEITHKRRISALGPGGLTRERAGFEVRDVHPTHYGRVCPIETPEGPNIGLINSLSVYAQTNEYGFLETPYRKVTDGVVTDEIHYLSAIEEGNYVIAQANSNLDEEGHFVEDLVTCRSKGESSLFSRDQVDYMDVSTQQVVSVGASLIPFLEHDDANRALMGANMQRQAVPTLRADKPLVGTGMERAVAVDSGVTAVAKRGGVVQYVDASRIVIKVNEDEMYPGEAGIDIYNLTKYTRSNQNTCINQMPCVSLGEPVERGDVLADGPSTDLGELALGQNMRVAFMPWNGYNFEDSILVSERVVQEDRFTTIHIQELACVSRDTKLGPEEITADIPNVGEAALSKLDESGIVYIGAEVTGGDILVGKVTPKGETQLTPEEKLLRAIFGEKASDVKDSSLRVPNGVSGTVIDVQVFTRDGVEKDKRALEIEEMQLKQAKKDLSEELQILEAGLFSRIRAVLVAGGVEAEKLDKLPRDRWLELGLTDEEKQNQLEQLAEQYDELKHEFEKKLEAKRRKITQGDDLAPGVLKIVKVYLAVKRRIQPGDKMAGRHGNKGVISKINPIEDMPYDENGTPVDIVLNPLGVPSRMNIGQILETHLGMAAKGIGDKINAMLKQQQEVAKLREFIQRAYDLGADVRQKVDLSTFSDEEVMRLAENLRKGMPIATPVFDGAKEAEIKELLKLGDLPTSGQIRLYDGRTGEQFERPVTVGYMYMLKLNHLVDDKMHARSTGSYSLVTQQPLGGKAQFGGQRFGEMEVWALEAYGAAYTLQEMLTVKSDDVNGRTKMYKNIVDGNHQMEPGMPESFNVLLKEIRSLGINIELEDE
# TNAP act DEA: human TNAP enzyme activators, primary screen, biochemical, luminescent, intermediate phosphate acceptor level; purified TNAP, CDP-star luminescence, 100 mM DEA, 30 min; active compounds read high; scale: 0 levamisole-inhibited, 1 vehicle-only enzyme; 64,000 tested, under 10 active; Alkaline phosphatase, tissue-nonspecific isozyme (Homo sapiens), P05186; activation factor at 20 µM;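 active = activation factor of at least 2 at 20 µM, relative to controls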
# Active calls of the source: *; x = no result given; ! = repeats disagree.
SMILES,Smad3 FoxH1 inh,HePTP inh,MT1-MMP txn act,Ec RNAP inh,TNAP act DEA
CCN1CNC(=S)N(c2cccc(C)c2C)C1,96*,x,1.1,x,x
CC(C)NC(=O)c1ccc(COCC(F)(F)C(F)F)cc1,65*,x,1,x,x
O=C(O)c1ccc([N+](=O)[O-])c2c1NC(c1ccccc1)C1CC=CC21 (centres undefined),x,88*,x,x,x
CC1=NN(C(=O)CCc2ccccc2)C(O)(c2ccc(Cl)cc2)C1 (centres undefined),x,2,x,x,x
O=C1NC(=S)N(c2ccc(Cl)cc2)C(=O)/C1=C/C=C/c1ccccc1,x,62*,x,x,x
O=C(O)CN1C(=O)/C(=C2\SC(=S)N(/N=C/c3cc([N+](=O)[O-])ccc3O)C2=O)c2ccccc21,x,102*,x,x,x
O=C(CC1CCCCC1)NC1CCCCC1,x,0,x,x,x
Nc1c2c3c(c(Cl)ccc3[nH]c1=O)C(=O)c1ccccc1-2,x,103*,x,x,x
S=c1nc[nH]c2c1ncn2Cc1ccco1,65*,x,x,x,x
c1ccc(C2=NN3COc4ccccc4C3C2)cc1 (centres undefined),x,3,x,x,x
CCOCCOC(=O)c1ccc(NC(=O)c2cccc(C)c2)cc1,x,-4,x,x,x
COc1cccc(C(=O)NC2CC3CCCC(C2)N3CC(=O)Nc2ccccc2)c1 (centres undefined),81*,x,1.2,x,0.9
Cc1ccc(NC(=O)COC(=O)c2ccc3c(c2)NC(=O)C2CCCN32)cc1 (centres undefined),-4,-4,1.1,2,1
CCN1CCc2c(sc(NC(=O)Nc3ccc(Cl)cc3)c2C(N)=O)C1,x,101*,x,x,x
O=C(CSc1nc2ccc(N3C(=O)c4ccccc4C3=O)cc2s1)Nc1cccc([N+](=O)[O-])c1,x,80*,x,x,x
COc1cccc2c1C(=O)c1c(O)c3c(c(O)c1C2=O)C[C@@](O)(C(=O)CO)C[C@@H]3O[C@H]1C[C@H](N)[C@H](O)[C@H](C)O1,x,-9,0.5,32*,0.7
CC1=C(C#N)c2nc(N)c(C#N)c(C)c2/C1=C/c1ccc(-c2ccccc2[N+](=O)[O-])o1,x,81*,x,x,x
CCn1c(SCC(=O)Nc2ccc3c(c2)OCCO3)nnc1-c1ccco1,2,7,0.9,4,1
S=c1[nH]nc2c3c4c(sc3n3c(=S)[nH]nc3n12)CCC4,x,101*,x,x,x
CCCCCOC(=O)CSc1nnc(-c2ccccc2)o1,x,-7,x,x,x
CCOc1ccc(C(=O)Nc2ccc3oc(-c4ccncc4)nc3c2)cc1Cl,x,98*,x,x,x
O=C(CCCNS(=O)(=O)c1cccs1)N1CCN(c2cccc(Cl)c2)CC1,2,2,0.9,43*,0.9
O=C(CCCN1C(=O)c2ccccc2C1=O)Nc1ccccc1C(=O)N1CCCCC1,x,78*,x,x,x
COc1c(I)cc(I)cc1/C=N\NC(=O)c1ccc([N+](=O)[O-])cc1,x,5,x,x,x
COC(=O)c1c(N)sc(C(=O)Nc2ccccc2OC)c1C,x,66*,x,x,x
SMILES,Smad3 FoxH1 inh,HePTP inh,MT1-MMP txn act,Ec RNAP inh,TNAP act DEA
Cc1ccc(-c2ccc(C=C3C(=O)NC(=O)NC3=O)o2)c([N+](=O)[O-])c1,x,6,x,x,x
Cc1noc(C)c1COC(=O)c1cccnc1SCC(=O)Nc1ccc2c(c1)OCO2,51*,3,1.1,3,0.8
Cc1ccc(Cl)cc1NC(=O)CSCC(=O)Nc1ccccc1,x,-1,x,x,x
Cc1cc(Cl)ccc1OCC(=O)N1CCN(c2ccccn2)CC1,x,-4,x,x,x
CC1=C(C)CC2C(=O)N(c3ccccc3[N+](=O)[O-])C(=O)C2C1 (centres undefined),x,2,x,x,x
Cc1ccccc1-c1noc(-c2ccc(O)cc2)n1,5,1,1.1,x,0.9
C/C(N[O-])=C(\C)[N+]([O-])=[Fe].CC(=N\[O-])/C(C)=N/[O-].[NH2-].c1c[nH+]c[n-]1,72*,x,x,x,x
CN(C)/C=C/C=C/C=C1\CCC/C(=C\C=C\N(C)C)C1=O,x,-1,x,x,x
O=C(N/N=C/c1cc(Cl)cc([N+](=O)[O-])c1O)c1ccc2c(c1)OCO2,x,103*,x,x,x
O=C1CS/C(=N\N=C\c2cn(Cc3ccc(Cl)cc3Cl)c3ccccc23)N1,x,66*,x,x,x
COc1cc(C)c(CNCc2ccc(OC)c(OC)c2)cc1C,x,8,x,x,x
Cc1ccc(N(Cc2c(O)ccc3ccccc23)C(=O)c2ccco2)cc1,x,5,x,x,x
CCOc1cc(/C=C2/SC(=S)NC2=O)cc(Cl)c1OCc1ccc(Cl)cc1Cl,x,84*,x,x,x
O=C1c2ccccc2C(=O)c2c(Nc3ccc4c5c(cccc35)C(=O)c3ccccc3-4)cccc21,83*,x,x,x,x
COc1ccc(C(=O)Oc2ccc([N+](=O)[O-])cc2)cc1S(=O)(=O)N1CCOCC1,x,8,x,x,x
O=C1c2ccccc2C(=O)N1CCCc1nc2ccccc2c(=O)n1-c1ccncc1,x,-3,x,x,x
CCCCOC(=O)CSc1nc(N)c(C#N)c(-c2ccc(OC)cc2)c1C#N,3,-4,1.2,-4,0.9
